Results reported in PubChem BioAssay (NCI).
About 79,000 compounds went through this panel and 15% of them were active in at least one assay; those are over-represented in the sample as a whole. Values without a mark were called inactive. Active and inactive are the calls of the source. Rule as the data show it: active = growth inhibition above about 70%; inactive = the rest.

Experiments:
[1] = NCI Yeast Anticancer Drug Screen. Data for the rad50 strain (AID 155);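 also: 0% = growth of vehicle-only cultures of the same strain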; settings: S. cerevisiae rad50 strain growth inhibition, stronger effect = higher value
In short: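 DNA repair mutant yeast, compound exposure, growth read-out; inhibition is taken relative to vehicle.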

[2] = NCI Yeast Anticancer Drug Screen. Data for the mec2-1 strain (AID 157); settings: S. cerevisiae mec2-1 strain, stronger effect = higher value
In short: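 Using mec2-1 yeast: add compound, measure growth, express inhibition versus vehicle-treated cultures.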

[3] = NCI Yeast Anticancer Drug Screen. Data for the sgs1 mgt1 strain (AID 161);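 also: 0% = growth of cultures given vehicle only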; settings: S. cerevisiae sgs1 mgt1 strain, stronger effect = higher value
In short: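 Percent growth inhibition was derived by comparing compound-exposed mutant yeast with vehicle-exposed cultures. The strain carries alterations in DNA damage repair.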

[4] = NCI Yeast Anticancer Drug Screen. Data for the cln2 rad14 strain (AID 165);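 also: 0% = growth equal to vehicle treated cultures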; settings: S. cerevisiae cln2 rad14 strain, stronger effect = higher value
In short: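 Yeast strain cln2 rad14, bearing defects in cell cycle control and DNA repair, serves as the test system; values reflect growth inhibition compared with vehicle.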

[5] = NCI Yeast Anticancer Drug Screen. Data for the bub3 strain (AID 167); settings: S. cerevisiae bub3 mutant strain, stronger effect = higher value
In short: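 In this screen, a yeast mutant lacking normal mitotic checkpoint function is challenged with compound. Relative growth versus vehicle gives the inhibition value.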

[6] = NCI Yeast Anticancer Drug Screen. Data for the mlh1 rad18 strain (AID 175); settings: S. cerevisiae mlh1 rad18 strain growth inhibition, stronger effect = higher value
In short: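 Steps: expose repair-defective yeast to compound; measure growth; express inhibition against vehicle-treated controls.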

[7] = at 5.0 µM (retest, dose inferred, filed as 0.5)
[8] = at 50.0 µM (retest, dose inferred, filed as 5.0)

Row | SMILES | growth inhibition [1, 7] | growth inhibition [1, 8] | growth inhibition ([1]; at 50.0 µM) | growth inhibition [2, 7] | growth inhibition [2, 8] | growth inhibition ([2]; at 50.0 µM) | growth inhibition [3, 7] | growth inhibition [3, 8] | growth inhibition ([3]; at 50.0 µM) | growth inhibition [4, 7] | growth inhibition [4, 8] | growth inhibition ([4]; at 50.0 µM) | growth inhibition [5, 7] | growth inhibition [5, 8] | growth inhibition ([5]; at 50.0 µM) | growth inhibition [6, 7] | growth inhibition [6, 8] | growth inhibition ([6]; at 50.0 µM)
1 | NNc1cc(Cl)ccc1Cl | 73% (active) | 93% (active) | 90.7% (active) | 91% (active) | 99% (active) | 91.8% (active) | 57% | 98% (active) | 94% (active) | 80% (active) | 98% (active) | 91.8% (active) | 89% (active) | 99% (active) | 91.5% (active) | 55% | 100% (active) | 90.7% (active)
2 | Clc1ccc(-c2csc(NCC3CCCO3)n2)cc1 (stereo not given) | 46% | 60% | 66.4% | 27% | 57% | 39% | 34% | 83% (active) | 77.2% (active) | 27% | 53% | 63.2% | 39% | 82% (active) | 73.9% (active) | 44% | 70% (active) | 62.4%
3 | CC1CCCCN(CCN(Cc2ccccc2)c2ccccc2)C1 (stereo not given) | -1% | 32% | 58.1% | 2% | 29% | 45.9% | 10% | 75% (active) | 73.8% (active) | 4% | 37% | 80.8% (active) | 5% | 52% | 58% | 8% | 42% | 54.1%
4 | O=C1NC(=O)C(Cc2ccccc2)(Cc2ccccc2)S1 | 5% | 98% (active) | 99.2% (active) | 10% | 99% (active) | 99.4% (active) | -16% | 98% (active) | 99.3% (active) | 21% | 99% (active) | 99.2% (active) | 17% | 99% (active) | 99.5% (active) | 6% | 99% (active) | 99.2% (active)
5 | C=CCOC(=O)SC(=S)OCN(C)C | 3% | 98% (active) | 99.2% (active) | -3% | 99% (active) | 99.4% (active) | 1% | 99% (active) | 99.4% (active) | 4% | 99% (active) | 98.6% (active) | -1% | 98% (active) | 99.3% (active) | 1% | 99% (active) | 99.1% (active)
6 | CC1OC(CC(=O)O)Cc2c1c(O)c1c(O)cc(-c3cc(=O)c4c(=O)c5c(c(=O)c=4c3=O)CC(CC(=O)O)OC5C)c(O)c1c2O (stereo not given) | -3% | 6% | -7.4% | 3% | 2% | 7.35% | -1% | 2% | 54.4% | 1% | 29% | -24.4% | 22% | 14% | 11.3% | 0% | 2% | 15.7%
7 | CCCN1CSC(=S)N(CCC)C1 | 41% | 92% (active) | 52.5% | 48% | 92% (active) | 77% (active) | 32% | 99% (active) | 80.5% (active) | 66% | 98% (active) | 32.1% | 34% | 100% (active) | 86.2% (active) | 37% | 97% (active) | 72.8% (active)
8 | Cc1ccc(-c2c(C#N)c(-c3ccc(Cl)cc3)c(C#N)c(=O)n2NS(=O)(=O)c2ccccc2)cc1 | 38% | 50% | 63.2% | 34% | 59% | 71% (active) | 28% | 58% | 69% | 53% | 60% | 63.6% | 52% | 64% | 71% (active) | 31% | 49% | 74.3% (active)
9 | CN(C)CCOC(=O)C1(CCC2CCCCC2)CCCCC1 | 0% | 80% (active) | 96.9% (active) | -1% | 17% | 30.9% | -2% | 57% | 60.5% | -3% | 37% | 18.7% | 1% | 32% | 85% (active) | -2% | 77% (active) | 93.3% (active)
10 | CC(C)(C)[Si](C)(C)OCC1OC(n2cnc3c(NC(=O)c4ccccc4)ncnc32)CC1O (stereo not given) | 2% | 4% | 10% | -2% | 4% | -28.8% | -1% | 6% | 3.25% | -1% | 2% | 77.6% (active) | -2% | -4% | 10.5% | -2% | 4% | 32.5%
